# What was measured:
# Assay in all cases: DAPPL (digital affinity profiling via proximity ligation, sequencing); 10 mM Tris-HCl pH 7.5, 50 mM NaCl, 1 mM DTT, 4% glycerol, room temperature, 30 min; GST-TFs on glutathione beads, 16-mer random dsDNA library, 0.1% formaldehyde crosslink after washing; high values mean tight binding
# FEV = biological target: T1, FEV (Homo sapiens, UniProt Q99581 1-238); conditions: protein: recombinant; tags: N-terminal GST; dsDNA, one strand shown
# T1 sequence: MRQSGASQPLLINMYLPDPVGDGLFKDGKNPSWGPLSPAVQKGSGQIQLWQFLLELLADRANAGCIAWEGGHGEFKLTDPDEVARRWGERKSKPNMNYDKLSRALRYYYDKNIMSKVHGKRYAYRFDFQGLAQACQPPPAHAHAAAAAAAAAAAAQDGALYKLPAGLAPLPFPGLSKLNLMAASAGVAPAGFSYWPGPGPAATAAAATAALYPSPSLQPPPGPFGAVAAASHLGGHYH
# Method in brief: (§1)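 Each value of binding signal is a hexamer's read frequency for a factor divided by the same hexamer's frequency in the tag-only sample. Barcoded, bead-captured GST fusions of human transcription factors made in yeast were pooled with that sample and incubated with 200 nmole of a random double-stranded 16-mer DNA library in Tris/NaCl/DTT/glycerol buffer at room temperature for 30 min. Washing, 0.1% formaldehyde crosslinking, proximity ligation, PCR and Illumina NextSeq500 sequencing followed.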
# ETV5 = ETV5 (Homo sapiens, UniProt P41161 1-510); conditions: protein: recombinant; tags: N-terminal GST; dsDNA, one strand shown
# Method in brief: as §1
# HSF1 = HSF1 (Homo sapiens, UniProt Q00613 1-529); conditions: protein: recombinant; tags: N-terminal GST; chain copies: 3; dsDNA, one strand shown
# Method in brief: as §1
# SPIC = biological target: T2, SPIC (Homo sapiens, UniProt Q8N5J4 1-248); conditions: protein: recombinant; tags: N-terminal GST; dsDNA, one strand shown
# T2 sequence: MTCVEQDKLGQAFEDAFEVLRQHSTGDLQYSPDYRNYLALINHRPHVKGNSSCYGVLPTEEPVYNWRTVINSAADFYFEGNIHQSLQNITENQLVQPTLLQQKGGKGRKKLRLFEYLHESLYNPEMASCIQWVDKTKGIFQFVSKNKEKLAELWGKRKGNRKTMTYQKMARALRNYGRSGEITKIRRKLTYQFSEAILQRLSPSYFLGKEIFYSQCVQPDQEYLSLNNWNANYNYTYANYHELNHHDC
# Method in brief: as §1
# ELF4 = ELF4 (Homo sapiens, UniProt Q99607 1-663); conditions: protein: recombinant; tags: N-terminal GST; dsDNA, one strand shown
# Method in brief: as §1
# ELK4 = biological target: T3, ELK4 (Homo sapiens, UniProt P28324-2 1-405); conditions: protein: recombinant; tags: N-terminal GST; dsDNA, one strand shown
# T3 sequence: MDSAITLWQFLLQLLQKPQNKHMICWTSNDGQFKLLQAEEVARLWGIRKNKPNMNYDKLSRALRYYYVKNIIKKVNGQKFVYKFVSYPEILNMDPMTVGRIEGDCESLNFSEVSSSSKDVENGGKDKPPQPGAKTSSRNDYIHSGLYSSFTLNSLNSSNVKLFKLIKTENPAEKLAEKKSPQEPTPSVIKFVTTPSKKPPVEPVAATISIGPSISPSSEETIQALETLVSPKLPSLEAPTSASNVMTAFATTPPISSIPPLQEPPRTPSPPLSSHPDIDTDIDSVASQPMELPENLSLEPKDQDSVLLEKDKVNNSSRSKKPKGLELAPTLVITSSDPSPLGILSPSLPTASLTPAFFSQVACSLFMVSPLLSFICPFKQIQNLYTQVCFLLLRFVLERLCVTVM
# Method in brief: as §1
# ETV2 = biological target: T4, ETV2 (Homo sapiens, UniProt O00321 1-342); conditions: protein: recombinant; tags: N-terminal GST; dsDNA, one strand shown
# T4 sequence: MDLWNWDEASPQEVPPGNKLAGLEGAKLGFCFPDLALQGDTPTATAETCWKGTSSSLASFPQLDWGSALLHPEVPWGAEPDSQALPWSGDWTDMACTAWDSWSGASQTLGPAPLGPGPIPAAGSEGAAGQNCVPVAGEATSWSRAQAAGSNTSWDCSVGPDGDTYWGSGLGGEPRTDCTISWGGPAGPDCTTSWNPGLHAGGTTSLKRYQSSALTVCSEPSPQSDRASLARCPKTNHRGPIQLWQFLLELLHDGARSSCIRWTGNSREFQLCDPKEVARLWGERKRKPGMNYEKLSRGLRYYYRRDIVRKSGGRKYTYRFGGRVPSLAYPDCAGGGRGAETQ
# Method in brief: as §1
# ELF3 = biological target: T5, ELF3 (Homo sapiens, UniProt P78545 1-371); conditions: protein: recombinant; tags: N-terminal GST; dsDNA, one strand shown
# T5 sequence: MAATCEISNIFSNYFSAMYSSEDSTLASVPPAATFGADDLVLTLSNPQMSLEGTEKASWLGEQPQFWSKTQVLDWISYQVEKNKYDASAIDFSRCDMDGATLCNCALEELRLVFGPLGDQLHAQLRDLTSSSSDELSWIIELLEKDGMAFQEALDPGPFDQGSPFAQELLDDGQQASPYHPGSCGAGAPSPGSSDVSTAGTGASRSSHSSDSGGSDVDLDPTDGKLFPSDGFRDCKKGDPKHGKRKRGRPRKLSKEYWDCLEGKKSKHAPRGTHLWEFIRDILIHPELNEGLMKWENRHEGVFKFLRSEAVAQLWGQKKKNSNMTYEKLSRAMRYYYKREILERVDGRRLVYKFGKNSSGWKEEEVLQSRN
# Method in brief: as §1
# CRX = CRX (Homo sapiens, UniProt O43186 1-299); conditions: protein: recombinant; tags: N-terminal GST; dsDNA, one strand shown
# Method in brief: as §1
# ETV1 = ETV1 (Homo sapiens, UniProt P50549 1-477); conditions: protein: recombinant; tags: N-terminal GST; dsDNA, one strand shown
# Method in brief: as §1
# ERF = biological target: T6, ERF (Homo sapiens, UniProt P50548 1-548); conditions: protein: recombinant; tags: N-terminal GST; dsDNA, one strand shown
# T6 sequence: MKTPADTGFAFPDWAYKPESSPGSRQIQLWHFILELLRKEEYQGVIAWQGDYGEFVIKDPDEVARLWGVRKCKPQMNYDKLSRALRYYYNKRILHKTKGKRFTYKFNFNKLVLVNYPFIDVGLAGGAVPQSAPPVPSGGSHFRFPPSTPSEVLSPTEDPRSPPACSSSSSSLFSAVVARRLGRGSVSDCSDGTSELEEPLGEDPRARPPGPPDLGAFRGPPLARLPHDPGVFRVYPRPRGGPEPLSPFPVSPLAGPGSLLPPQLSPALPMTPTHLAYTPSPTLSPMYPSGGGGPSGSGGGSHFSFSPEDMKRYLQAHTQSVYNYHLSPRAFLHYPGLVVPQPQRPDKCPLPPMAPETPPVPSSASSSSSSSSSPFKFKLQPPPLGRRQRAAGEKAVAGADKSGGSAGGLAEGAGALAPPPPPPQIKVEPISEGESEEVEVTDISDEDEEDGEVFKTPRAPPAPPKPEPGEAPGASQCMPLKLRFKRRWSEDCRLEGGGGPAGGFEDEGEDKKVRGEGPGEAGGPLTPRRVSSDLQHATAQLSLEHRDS
# Method in brief: as §1
# ETV3L = biological target: T7, ETV3L (Homo sapiens, UniProt Q6ZN32 1-361); conditions: protein: recombinant; tags: N-terminal GST; dsDNA, one strand shown
# T7 sequence: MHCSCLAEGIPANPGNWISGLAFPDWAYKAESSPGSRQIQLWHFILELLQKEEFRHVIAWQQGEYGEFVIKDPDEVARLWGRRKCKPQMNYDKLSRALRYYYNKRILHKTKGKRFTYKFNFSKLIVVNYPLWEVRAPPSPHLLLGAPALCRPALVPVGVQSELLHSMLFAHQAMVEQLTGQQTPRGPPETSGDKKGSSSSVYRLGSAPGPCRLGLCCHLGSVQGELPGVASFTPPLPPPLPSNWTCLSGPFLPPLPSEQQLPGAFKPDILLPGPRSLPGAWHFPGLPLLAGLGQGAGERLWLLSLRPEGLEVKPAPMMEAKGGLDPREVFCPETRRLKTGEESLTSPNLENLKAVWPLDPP
# Method in brief: as §1
# ETS2 = biological target: T8, ETS2 (Homo sapiens, UniProt P15036 1-469); conditions: protein: recombinant; tags: N-terminal GST; dsDNA, one strand shown
# T8 sequence: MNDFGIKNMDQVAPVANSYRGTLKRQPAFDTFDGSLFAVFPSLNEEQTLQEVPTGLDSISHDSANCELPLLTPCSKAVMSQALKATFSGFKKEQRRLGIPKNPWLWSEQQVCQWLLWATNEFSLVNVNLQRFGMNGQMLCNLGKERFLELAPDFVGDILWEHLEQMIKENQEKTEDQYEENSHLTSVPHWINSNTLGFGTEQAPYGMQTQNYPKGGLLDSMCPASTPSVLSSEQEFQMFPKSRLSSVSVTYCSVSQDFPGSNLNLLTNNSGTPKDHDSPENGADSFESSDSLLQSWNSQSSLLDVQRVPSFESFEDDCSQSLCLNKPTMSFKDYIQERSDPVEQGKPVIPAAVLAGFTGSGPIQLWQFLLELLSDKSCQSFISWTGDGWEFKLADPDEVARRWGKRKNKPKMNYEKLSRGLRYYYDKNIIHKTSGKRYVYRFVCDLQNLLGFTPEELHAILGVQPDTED
# Method in brief: as §1
# SPDEF = biological target: T9, SPDEF (Homo sapiens, UniProt O95238 1-335); conditions: protein: recombinant; tags: N-terminal GST; dsDNA, one strand shown
# T9 sequence: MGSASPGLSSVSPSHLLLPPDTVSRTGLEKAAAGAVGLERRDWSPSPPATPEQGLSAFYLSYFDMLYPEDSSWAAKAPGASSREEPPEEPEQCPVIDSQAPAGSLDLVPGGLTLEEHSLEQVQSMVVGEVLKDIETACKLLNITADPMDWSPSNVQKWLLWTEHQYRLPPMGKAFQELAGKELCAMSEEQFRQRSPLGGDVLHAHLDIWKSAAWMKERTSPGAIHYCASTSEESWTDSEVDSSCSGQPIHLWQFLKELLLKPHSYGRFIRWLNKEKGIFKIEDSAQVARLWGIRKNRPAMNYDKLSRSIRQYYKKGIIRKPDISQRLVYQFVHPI
# Method in brief: as §1
# ETV7 = biological target: T10, ETV7 (Homo sapiens, UniProt Q9Y603 1-341); conditions: protein: recombinant; tags: N-terminal GST; dsDNA, one strand shown
# T10 sequence: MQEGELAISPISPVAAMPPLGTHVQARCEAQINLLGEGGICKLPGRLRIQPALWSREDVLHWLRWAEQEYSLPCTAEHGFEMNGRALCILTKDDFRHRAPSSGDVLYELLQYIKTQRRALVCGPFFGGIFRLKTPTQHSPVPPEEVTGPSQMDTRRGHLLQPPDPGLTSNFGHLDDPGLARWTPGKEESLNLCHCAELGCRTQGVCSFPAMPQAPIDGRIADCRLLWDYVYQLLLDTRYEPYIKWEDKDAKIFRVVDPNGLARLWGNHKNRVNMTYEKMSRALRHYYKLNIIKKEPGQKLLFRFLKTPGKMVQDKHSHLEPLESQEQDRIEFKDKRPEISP
# Method in brief: as §1
# ELF5 = biological target: T11, ELF5 (Homo sapiens, UniProt Q9UKW6-2 1-255); conditions: protein: recombinant; tags: N-terminal GST; dsDNA, one strand shown
# T11 sequence: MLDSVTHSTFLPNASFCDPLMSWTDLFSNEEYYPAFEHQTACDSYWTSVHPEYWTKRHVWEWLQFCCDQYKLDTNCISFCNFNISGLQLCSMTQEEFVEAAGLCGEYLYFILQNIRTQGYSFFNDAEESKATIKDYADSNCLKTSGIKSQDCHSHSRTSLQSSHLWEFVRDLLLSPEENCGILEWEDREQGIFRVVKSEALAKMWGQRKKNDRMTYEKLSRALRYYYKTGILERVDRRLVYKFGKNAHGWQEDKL
# Method in brief: as §1
# ETV3 = biological target: T12, ETV3 (Homo sapiens, UniProt P41162-2 1-143); conditions: protein: recombinant; tags: N-terminal GST; dsDNA, one strand shown
# T12 sequence: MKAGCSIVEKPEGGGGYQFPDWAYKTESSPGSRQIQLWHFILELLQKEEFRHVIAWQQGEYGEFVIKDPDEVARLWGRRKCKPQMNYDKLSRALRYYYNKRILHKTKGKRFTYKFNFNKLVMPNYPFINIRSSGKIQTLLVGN
# Method in brief: as §1
# ETV6 = ETV6 (Homo sapiens, UniProt P41212 1-452); conditions: protein: recombinant; tags: N-terminal GST; dsDNA, one strand shown
# Method in brief: as §1
# Chain of HSF1 (Q00613 whole entry): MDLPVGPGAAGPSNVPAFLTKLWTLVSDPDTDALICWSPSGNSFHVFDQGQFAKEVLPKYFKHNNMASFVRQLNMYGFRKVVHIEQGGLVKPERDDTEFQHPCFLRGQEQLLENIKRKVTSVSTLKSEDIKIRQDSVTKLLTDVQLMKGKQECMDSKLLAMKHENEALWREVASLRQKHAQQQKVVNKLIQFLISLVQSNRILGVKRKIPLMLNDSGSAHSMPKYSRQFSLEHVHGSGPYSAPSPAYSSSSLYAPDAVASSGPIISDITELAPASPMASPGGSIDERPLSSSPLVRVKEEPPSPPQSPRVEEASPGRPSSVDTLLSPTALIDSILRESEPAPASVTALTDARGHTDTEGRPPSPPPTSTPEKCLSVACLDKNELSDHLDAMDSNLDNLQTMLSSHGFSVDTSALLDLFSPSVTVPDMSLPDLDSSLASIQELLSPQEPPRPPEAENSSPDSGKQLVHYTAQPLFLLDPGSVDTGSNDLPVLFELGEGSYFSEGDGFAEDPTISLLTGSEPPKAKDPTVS
# Chain of ELF4 (Q99607 whole entry): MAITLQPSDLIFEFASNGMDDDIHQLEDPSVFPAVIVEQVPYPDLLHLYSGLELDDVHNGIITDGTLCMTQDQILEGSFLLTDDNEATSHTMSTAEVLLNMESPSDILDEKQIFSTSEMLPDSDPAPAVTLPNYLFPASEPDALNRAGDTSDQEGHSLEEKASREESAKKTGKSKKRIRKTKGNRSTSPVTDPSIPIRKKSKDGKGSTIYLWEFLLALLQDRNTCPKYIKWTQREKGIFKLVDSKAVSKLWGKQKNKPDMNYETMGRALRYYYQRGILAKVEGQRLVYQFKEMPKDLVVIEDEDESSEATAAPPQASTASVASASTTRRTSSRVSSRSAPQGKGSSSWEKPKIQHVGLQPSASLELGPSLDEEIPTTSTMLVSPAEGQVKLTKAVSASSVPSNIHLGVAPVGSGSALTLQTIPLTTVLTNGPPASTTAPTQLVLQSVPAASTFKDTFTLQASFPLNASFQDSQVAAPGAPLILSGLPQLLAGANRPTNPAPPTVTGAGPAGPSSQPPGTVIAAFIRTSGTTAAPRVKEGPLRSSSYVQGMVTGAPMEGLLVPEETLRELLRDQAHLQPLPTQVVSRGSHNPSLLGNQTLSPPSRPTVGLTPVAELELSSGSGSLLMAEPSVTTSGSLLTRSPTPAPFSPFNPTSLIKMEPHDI
# Chain of ETV1 (P50549 whole entry): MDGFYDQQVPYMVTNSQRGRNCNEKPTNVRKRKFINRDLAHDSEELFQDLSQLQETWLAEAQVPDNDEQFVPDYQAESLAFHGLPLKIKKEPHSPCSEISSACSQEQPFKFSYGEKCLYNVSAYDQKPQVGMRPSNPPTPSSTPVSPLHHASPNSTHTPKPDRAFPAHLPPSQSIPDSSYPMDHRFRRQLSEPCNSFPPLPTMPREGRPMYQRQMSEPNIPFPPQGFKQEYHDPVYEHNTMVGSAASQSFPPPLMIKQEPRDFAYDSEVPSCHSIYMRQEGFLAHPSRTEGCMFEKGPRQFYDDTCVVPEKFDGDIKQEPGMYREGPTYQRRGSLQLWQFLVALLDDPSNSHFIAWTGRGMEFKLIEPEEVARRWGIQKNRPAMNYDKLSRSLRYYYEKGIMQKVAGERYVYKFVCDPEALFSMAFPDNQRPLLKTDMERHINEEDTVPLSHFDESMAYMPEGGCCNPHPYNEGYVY
# Chain of ETV6 (P41212 whole entry): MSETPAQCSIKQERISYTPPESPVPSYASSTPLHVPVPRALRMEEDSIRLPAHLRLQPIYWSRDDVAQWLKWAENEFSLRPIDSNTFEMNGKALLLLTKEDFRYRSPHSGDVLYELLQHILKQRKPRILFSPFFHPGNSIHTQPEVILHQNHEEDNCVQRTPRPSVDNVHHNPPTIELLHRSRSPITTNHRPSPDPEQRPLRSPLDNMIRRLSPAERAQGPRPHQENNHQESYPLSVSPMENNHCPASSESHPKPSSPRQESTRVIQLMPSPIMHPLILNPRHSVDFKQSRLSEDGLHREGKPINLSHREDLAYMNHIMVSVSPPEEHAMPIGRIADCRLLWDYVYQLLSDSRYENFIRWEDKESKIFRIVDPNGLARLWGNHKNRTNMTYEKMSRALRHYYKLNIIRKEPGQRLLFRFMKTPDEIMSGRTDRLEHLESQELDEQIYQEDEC
# Chain of CRX (O43186 whole entry): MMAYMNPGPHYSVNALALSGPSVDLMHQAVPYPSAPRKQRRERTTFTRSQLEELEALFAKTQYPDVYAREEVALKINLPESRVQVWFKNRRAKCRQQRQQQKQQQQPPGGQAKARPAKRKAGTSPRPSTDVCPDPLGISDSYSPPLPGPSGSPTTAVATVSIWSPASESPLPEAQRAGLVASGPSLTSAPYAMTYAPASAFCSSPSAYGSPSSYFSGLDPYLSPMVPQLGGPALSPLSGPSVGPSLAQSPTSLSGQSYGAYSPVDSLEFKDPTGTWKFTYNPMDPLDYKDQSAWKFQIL
# Chain of ETV5 (P41161 whole entry): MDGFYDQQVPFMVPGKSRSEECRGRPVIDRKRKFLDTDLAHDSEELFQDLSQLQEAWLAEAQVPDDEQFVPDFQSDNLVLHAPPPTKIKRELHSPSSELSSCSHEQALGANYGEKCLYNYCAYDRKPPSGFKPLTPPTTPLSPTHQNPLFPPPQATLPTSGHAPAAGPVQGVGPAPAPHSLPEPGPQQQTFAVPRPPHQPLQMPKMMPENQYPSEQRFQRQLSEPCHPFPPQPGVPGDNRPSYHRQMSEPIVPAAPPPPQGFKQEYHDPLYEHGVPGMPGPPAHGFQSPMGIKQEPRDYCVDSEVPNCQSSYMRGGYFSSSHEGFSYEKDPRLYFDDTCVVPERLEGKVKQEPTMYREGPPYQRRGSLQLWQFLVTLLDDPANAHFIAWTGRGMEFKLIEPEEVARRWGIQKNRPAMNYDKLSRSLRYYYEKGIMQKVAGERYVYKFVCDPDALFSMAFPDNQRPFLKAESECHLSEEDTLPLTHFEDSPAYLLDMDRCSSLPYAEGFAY
sequence,measurement,setting,value
TTCCAC,binding signal,FEV,"1.37 fold enrichment (6-mer frequency, TF over GST control)"
same,binding signal,ETV5,"1.41 fold enrichment (6-mer frequency, TF over GST control)"
same,binding signal,HSF1,"1.83 fold enrichment (6-mer frequency, TF over GST control)"
same,binding signal,SPIC,"1.57 fold enrichment (6-mer frequency, TF over GST control)"
same,binding signal,ELF4,"1.42 fold enrichment (6-mer frequency, TF over GST control)"
same,binding signal,ELK4,"1.39 fold enrichment (6-mer frequency, TF over GST control)"
same,binding signal,ETV2,"1.42 fold enrichment (6-mer frequency, TF over GST control)"
same,binding signal,ELF3,"1.38 fold enrichment (6-mer frequency, TF over GST control)"
same,binding signal,CRX,"1.26 fold enrichment (6-mer frequency, TF over GST control)"
same,binding signal,ETV1,"1.38 fold enrichment (6-mer frequency, TF over GST control)"
same,binding signal,ERF,"1.38 fold enrichment (6-mer frequency, TF over GST control)"
same,binding signal,ETV3L,"1.54 fold enrichment (6-mer frequency, TF over GST control)"
same,binding signal,ETS2,"1.44 fold enrichment (6-mer frequency, TF over GST control)"
same,binding signal,SPDEF,"1.36 fold enrichment (6-mer frequency, TF over GST control)"
same,binding signal,ETV7,"1.31 fold enrichment (6-mer frequency, TF over GST control)"
same,binding signal,ELF5,"1.51 fold enrichment (6-mer frequency, TF over GST control)"
same,binding signal,ETV3,"1.46 fold enrichment (6-mer frequency, TF over GST control)"
same,binding signal,ETV6,"1.47 fold enrichment (6-mer frequency, TF over GST control)"

# Reference: PMC7862700, “An all-to-all approach to the identification of sequence-specific readers for epigenetic DNA modifications on cytosine”
